Among the data in ChEMBL document CHEMBL1961873, “Compounds: GSK PKIS; Assays: Nanosyn kinase panel” (2012) are inhibition values, retold here.

The subject of experiment [1] is Tyrosine-protein kinase ABL1 (Homo sapiens), P00519 [T315I]. The conditions noted are these: at 1 µM.
Experiment [2] concerns Tyrosine-protein kinase ABL1 (Homo sapiens), P00519 [Y253F]. The conditions noted are these: at 0.1 µM.
Experiment [3] shares this test system. The conditions noted are these: at 1 µM.
Experiment [4] concerns the target Tyrosine-protein kinase ABL1 (Homo sapiens) (UniProt P00519). The conditions noted are these: at 0.1 µM.
The target is the same in experiment [5]. The conditions noted are these: at 1 µM.
Experiment [6] deals with ALK tyrosine kinase receptor (Homo sapiens) (UniProt Q9UM73). The conditions noted are these: at 0.1 µM.
Sequence of ALK tyrosine kinase receptor (Homo sapiens) (Q9UM73 19-1620 limits assumed): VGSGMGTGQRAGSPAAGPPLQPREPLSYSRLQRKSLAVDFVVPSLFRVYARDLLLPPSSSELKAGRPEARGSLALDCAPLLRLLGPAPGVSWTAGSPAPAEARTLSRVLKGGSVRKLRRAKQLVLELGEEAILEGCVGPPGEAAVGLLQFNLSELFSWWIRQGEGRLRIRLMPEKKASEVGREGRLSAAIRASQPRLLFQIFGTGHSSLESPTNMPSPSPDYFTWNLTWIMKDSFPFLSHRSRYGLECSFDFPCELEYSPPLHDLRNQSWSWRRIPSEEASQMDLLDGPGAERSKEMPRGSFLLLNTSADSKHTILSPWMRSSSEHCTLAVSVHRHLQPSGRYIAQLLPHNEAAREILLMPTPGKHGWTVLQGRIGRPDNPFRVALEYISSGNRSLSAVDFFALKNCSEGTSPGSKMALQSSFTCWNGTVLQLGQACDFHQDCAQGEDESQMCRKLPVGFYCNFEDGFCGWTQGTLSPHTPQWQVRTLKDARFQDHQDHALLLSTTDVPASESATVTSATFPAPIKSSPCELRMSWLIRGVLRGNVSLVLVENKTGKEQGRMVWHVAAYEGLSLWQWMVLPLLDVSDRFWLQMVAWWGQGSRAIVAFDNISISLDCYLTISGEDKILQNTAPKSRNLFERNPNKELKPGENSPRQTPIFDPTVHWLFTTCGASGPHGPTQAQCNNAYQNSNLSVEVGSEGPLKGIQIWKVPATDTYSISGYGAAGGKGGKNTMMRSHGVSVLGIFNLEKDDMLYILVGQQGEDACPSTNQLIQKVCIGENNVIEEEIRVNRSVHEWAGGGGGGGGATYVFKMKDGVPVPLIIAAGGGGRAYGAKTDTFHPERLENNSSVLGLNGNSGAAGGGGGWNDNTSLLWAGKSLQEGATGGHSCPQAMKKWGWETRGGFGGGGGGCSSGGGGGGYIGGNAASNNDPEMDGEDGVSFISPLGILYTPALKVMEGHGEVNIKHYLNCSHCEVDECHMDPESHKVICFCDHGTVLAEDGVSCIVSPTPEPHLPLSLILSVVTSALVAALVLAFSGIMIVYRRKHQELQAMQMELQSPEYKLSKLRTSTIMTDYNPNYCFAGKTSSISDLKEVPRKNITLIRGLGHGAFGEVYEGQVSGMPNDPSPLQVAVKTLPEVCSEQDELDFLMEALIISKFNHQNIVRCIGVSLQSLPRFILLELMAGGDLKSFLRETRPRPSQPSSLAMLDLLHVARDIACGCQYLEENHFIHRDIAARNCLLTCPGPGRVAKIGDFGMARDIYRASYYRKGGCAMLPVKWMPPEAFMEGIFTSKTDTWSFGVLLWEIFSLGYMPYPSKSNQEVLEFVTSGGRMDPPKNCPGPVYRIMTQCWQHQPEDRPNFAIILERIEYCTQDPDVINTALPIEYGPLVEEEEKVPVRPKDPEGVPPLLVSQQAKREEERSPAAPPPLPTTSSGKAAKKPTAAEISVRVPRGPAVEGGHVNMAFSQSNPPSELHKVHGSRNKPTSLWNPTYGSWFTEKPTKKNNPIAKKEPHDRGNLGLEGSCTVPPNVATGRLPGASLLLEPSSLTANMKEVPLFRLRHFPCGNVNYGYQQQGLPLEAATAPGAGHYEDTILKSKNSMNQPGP
Experiment [7] shares this target. The conditions noted are these: at 1 µM.
Experiment [8] concerns the target Tyrosine-protein kinase ABL2 (Homo sapiens) (UniProt P42684). The conditions noted are these: at 0.1 µM.
The target is the same in experiment [9]. The conditions noted are these: at 1 µM.
The target of experiment [10] is Tyrosine-protein kinase receptor UFO (Homo sapiens) (UniProt P30530). The conditions noted are these: at 0.1 µM.
Sequence of Tyrosine-protein kinase receptor UFO (Homo sapiens) (P30530 whole entry): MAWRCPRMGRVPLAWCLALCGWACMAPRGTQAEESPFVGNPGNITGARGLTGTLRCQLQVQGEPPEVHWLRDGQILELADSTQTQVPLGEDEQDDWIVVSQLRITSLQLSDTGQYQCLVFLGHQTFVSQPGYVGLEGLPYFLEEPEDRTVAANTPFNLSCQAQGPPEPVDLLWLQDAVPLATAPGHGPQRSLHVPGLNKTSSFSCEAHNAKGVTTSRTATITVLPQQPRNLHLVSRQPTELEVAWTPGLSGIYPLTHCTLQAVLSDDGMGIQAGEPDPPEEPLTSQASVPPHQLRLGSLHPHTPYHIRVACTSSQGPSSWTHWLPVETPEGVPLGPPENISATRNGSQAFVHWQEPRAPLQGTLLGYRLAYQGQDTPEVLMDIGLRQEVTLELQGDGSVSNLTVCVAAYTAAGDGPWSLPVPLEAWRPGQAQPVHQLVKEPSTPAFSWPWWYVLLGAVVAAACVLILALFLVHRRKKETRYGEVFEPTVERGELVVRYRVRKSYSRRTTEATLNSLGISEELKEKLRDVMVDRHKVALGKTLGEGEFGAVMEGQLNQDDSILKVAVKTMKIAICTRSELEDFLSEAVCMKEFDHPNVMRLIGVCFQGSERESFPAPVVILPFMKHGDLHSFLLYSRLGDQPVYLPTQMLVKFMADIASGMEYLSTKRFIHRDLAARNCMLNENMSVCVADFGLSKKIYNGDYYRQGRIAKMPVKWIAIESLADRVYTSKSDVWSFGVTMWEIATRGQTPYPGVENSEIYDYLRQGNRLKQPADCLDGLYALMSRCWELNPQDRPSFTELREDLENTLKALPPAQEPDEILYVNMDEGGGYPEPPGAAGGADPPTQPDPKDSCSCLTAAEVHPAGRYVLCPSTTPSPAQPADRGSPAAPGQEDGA
The target is the same in experiment [11]. The conditions noted are these: at 1 µM.
Experiment [12] has as its target Tyrosine-protein kinase Blk (Homo sapiens) (UniProt P51451). The conditions noted are these: at 0.1 µM.
Experiment [13] shares this target. The conditions noted are these: at 1 µM.
For experiment [14], the target named is T1, Cytoplasmic tyrosine-protein kinase BMX (Homo sapiens) (UniProt P51813).
T1 sequence (whole entry): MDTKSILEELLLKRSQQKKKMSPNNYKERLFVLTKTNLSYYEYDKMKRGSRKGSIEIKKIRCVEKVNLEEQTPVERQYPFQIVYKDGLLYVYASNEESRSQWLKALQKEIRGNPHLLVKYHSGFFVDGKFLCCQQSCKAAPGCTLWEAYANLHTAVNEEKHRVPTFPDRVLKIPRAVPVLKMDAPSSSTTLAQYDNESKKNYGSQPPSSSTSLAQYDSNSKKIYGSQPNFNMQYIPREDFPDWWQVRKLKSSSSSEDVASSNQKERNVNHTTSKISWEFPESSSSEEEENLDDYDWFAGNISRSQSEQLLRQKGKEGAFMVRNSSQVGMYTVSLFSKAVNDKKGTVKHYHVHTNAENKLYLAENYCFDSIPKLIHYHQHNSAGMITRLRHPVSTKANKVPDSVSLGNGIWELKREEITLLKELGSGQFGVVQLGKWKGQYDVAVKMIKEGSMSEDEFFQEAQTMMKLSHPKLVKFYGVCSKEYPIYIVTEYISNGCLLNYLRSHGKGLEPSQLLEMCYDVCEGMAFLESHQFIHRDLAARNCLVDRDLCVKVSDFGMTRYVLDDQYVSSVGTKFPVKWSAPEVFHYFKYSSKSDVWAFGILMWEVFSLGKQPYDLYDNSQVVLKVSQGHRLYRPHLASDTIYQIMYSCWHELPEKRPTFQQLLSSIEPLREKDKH
The conditions noted are these: at 0.1 µM.

Experiment [15] deals with T1, Cytoplasmic tyrosine-protein kinase BMX (Homo sapiens). The conditions noted are these: at 1 µM.
In experiment [16] the target is Protein-tyrosine kinase 6 (Homo sapiens) (UniProt Q13882). The conditions noted are these: at 0.1 µM.
Sequence of Protein-tyrosine kinase 6 (Homo sapiens) (Q13882 whole entry, looked up): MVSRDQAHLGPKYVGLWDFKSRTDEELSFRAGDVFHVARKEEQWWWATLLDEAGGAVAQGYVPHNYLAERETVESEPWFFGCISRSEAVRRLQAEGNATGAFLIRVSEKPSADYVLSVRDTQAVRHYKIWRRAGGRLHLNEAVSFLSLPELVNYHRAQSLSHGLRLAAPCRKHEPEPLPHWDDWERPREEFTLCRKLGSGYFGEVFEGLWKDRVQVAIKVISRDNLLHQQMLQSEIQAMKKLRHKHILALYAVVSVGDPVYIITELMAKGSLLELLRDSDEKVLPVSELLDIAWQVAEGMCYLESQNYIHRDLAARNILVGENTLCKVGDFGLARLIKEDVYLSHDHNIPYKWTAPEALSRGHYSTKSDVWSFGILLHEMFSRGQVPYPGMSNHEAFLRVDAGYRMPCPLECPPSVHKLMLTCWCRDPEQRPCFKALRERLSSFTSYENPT
For experiment [17] the target is unchanged. The conditions noted are these: at 1 µM.
Experiment [18] concerns the target Tyrosine-protein kinase BTK (Homo sapiens) (UniProt Q06187). The conditions noted are these: at 0.1 µM.
Experiment [19] shares this target. The conditions noted are these: at 1 µM.
The target in experiment [20] is Tyrosine-protein kinase CSK (Homo sapiens) (UniProt P41240). The conditions noted are these: at 0.1 µM.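 Note: value given is the averaged percent inhibition of CSK kinase activity, from the GSK PKIS kinase inhibitor set screening panel.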
Sequence of Tyrosine-protein kinase CSK (Homo sapiens) (P41240 2-450 limits assumed): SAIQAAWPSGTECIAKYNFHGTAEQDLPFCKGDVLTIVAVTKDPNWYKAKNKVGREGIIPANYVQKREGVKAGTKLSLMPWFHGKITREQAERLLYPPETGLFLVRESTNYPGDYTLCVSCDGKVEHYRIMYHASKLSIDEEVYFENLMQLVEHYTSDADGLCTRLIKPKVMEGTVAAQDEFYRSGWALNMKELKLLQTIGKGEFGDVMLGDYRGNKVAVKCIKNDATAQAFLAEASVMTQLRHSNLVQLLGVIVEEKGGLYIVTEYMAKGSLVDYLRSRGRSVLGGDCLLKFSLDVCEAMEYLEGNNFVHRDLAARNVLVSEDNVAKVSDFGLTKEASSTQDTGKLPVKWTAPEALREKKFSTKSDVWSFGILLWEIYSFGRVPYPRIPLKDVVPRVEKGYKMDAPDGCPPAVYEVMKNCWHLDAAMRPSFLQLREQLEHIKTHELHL

Sequence of Tyrosine-protein kinase Blk (Homo sapiens) (P51451 2-505 limits assumed): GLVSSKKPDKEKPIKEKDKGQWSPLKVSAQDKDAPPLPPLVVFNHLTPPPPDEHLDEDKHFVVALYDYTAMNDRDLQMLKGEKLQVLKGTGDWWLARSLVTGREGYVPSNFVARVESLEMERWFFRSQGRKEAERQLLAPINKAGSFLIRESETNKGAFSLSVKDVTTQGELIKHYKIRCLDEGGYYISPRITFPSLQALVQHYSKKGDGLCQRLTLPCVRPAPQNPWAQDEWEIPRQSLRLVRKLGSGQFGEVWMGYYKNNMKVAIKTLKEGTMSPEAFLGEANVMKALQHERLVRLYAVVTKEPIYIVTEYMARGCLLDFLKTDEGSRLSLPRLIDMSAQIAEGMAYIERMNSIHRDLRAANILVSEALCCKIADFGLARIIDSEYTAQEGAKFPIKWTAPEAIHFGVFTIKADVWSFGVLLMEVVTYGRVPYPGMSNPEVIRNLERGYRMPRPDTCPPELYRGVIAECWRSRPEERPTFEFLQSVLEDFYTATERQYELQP
Sequence of Tyrosine-protein kinase ABL2 (Homo sapiens) (P42684 whole entry): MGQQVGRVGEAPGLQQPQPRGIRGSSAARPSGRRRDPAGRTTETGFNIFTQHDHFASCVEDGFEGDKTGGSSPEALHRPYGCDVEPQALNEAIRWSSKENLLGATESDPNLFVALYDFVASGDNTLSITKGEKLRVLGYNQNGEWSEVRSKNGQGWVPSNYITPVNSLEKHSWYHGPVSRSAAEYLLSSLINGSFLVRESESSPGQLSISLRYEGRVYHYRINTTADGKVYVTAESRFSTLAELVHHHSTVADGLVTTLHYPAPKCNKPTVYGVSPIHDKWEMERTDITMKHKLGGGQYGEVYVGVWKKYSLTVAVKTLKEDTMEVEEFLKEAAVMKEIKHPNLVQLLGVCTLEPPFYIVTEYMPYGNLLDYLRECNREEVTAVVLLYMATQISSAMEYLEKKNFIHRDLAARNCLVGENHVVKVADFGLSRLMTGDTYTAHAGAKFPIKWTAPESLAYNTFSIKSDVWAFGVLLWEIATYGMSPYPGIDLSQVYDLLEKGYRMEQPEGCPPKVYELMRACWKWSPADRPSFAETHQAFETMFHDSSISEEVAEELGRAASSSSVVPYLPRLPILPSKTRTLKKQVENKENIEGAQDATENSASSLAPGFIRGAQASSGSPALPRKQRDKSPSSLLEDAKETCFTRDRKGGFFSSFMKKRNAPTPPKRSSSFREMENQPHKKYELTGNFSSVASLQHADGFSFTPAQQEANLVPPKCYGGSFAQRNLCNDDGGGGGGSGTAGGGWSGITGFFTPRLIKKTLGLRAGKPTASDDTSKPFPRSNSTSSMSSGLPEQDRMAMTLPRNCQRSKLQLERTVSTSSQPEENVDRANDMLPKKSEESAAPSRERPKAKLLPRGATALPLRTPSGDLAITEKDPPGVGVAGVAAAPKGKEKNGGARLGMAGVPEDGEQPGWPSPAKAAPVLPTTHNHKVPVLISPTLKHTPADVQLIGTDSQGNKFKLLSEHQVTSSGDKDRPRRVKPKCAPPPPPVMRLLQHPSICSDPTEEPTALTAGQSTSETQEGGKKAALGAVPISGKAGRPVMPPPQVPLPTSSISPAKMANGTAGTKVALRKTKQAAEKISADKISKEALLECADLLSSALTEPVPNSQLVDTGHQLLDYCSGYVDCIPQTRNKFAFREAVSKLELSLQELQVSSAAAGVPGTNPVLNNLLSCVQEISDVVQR

As for `CN(c1ccc(NC(=O)Nc2c(Cl)cccc2Cl)cc1)c1ccnc(Nc2cccc(CS(C)(=O)=O)c2)n1`, the inhibition was 73.2% in [1]; 19.4% in [2]; 56.2% in experiment [3]; 16.9% in experiment [4]; 53.1% in experiment [5]; 1.74% in experiment [6]. In addition, the inhibition in [7] was 4.6%; in [8], 25.1%; in [9] it was 55.1%; in [10], 4.33%; in experiment [11], 28.6%; in experiment [12], 37.2%. The inhibition in [13] turned out to be 75%; in [14], 47.1%; in [15], 73.5%; in [16], 10.8%; in [17] it was 44%; in experiment [18], 18.8%. For the same compound, the inhibition is 26.5% in experiment [19] and 10.6% in experiment [20].
Take `O=C1Nc2ccccc2/C1=C/Nc1ccc(-n2cncn2)cc1`: the inhibition was 17.2% in experiment [1]; 3.13% in [2]; 13.1% in experiment [3]; 1.87% in experiment [4]; 13.5% in experiment [5]; 1.97% in experiment [6]. The inhibition in experiment [7] was 11.8%; in experiment [8], 3.58%; in experiment [9], 7.69%; in experiment [10] it was -6.88%; in [11], -3.55%; in experiment [12], 3.13%. The inhibition in [13] worked out at 19.7%; in [14], 6.8%; in experiment [15] it was 4.54%; in experiment [16], 3.56%; in [17], 6%; in experiment [18], 0.25%. For the same compound, the values for the inhibition in experiment [19] and in [20] were -0.4% and 3.03%, respectively.
With `NC(=O)c1ccc(Oc2nccc(-c3c(-c4ccc(F)cc4)ncn3C3CCNCC3)n2)cc1`, the inhibition in experiment [1] worked out at 2.27%; in experiment [2], 3.97%; in experiment [3], 3.32%; in experiment [4] it was 4.17%; in [5], 2.89%; in experiment [6] it was 4.85%. Also, the inhibition is 4.45% in [7]; 2.35% in experiment [8]; 3.64% in [9]; -7.67% in experiment [10]; -8.36% in experiment [11]; 3.48% in experiment [12]. In addition, the inhibition in experiment [13] is 3.04%; in experiment [14] it was 5.3%; in experiment [15], 7.95%; in experiment [16], 3.36%; in [17], 6.07%; in experiment [18] it was -0.49%. In addition, the inhibition in [19] came out at 0.73%; in [20] it was 3.03%.
As to `c1ccc(-c2n[nH]cc2-c2ccnc(-c3ccc(OCCN4CCOCC4)cc3)c2)nc1`, the inhibition is 1.83% in experiment [1]; 13.5% in experiment [2]; 57.1% in [3]; 18.2% in [4]; 70% in experiment [5]; -2.58% in [6]. In addition, the inhibition in experiment [7] stood at 3.94%; in experiment [8], 5.43%; in experiment [9] it was 34.1%; in experiment [10], 8.29%; in experiment [11], 10.8%; in [12] it was 1.62%. Besides, the inhibition was 1.61% in experiment [13]; 2.19% in experiment [14]; 0.44% in experiment [15]; -5.63% in experiment [16]; -2.62% in experiment [17]; 0.21% in experiment [18]. Besides, the inhibition is 6.66% in [19] and -3.84% in [20].
In the case of `Fc1ccc(-c2ncn(C3CCNCC3)c2-c2ccnc(Oc3ccc(Oc4ccccc4)cc3)n2)cc1`, the inhibition amounted to 1.98% in experiment [1]; 1.99% in experiment [2]; 2.86% in experiment [3]; 3.87% in [4]; 2.97% in experiment [5]; 4.84% in [6]. The inhibition in [7] is 4.48%; in experiment [8], 2.96%; in [9], 3.58%; in experiment [10] it was -7.4%; in [11], -7.71%; in [12], 3.8%. In addition, the inhibition in [13] is 3.79%; in [14] it was 3.11%; in [15] it was 6.45%; in experiment [16], 1.09%; in experiment [17], 1.93%; in experiment [18] it was -2.01%. Moreover, the inhibition was 0.33% in experiment [19] and 0.47% in experiment [20].
`CCc1cccc(CC)c1/C=C/c1cncc(C(=O)NC)c1`: the inhibition came out at 4.76% in experiment [1]; 5.29% in [2]; 22.2% in experiment [3]; 8.06% in experiment [4]; 45.9% in experiment [5]; 2.66% in experiment [6]. Moreover, the inhibition in [7] is 4.03%; in experiment [8], 5.58%; in experiment [9], 12.9%; in experiment [10], -2.3%; in experiment [11], -1.28%; in [12] it was 2.14%. Besides, the inhibition turned out to be 4.46% in experiment [13]; 0.51% in experiment [14]; 4.87% in [15]; 2.78% in experiment [16]; 3.98% in [17]; 2.48% in [18]. Moreover, the inhibition was 2.98% in experiment [19] and 1.29% in experiment [20].
